Assay outcomes from PubChem.
RGS4-Gao reg = human RGS4-Galphao interaction regulation. P09471. Multiplexed bead flow cytometry, RGS4-Galphao binding; actives lie on both sides. binding response (% of control), % at 10 µM. hit rate 0.33% among 220,000. AID 1415; in the data active means binding response below about 49% or above about 150%; inactive means in between;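 further: fluorescent Galphao activated with aluminum fluoride binding bead-coupled RGS4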
RGS7-Gao = human RGS7-Galphao interaction regulation; binding response (% of control), % at 10 µM; AID 1439; Multiplexed bead flow cytometry, RGS7-Galphao binding; actives lie on both sides; hit rate 0.35% among 220,000; P09471; in the data active means binding response below about 49% or above about 150%; inconclusive means no clear call, values can overlap the other calls; inactive means in between;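 further: fluorescent Galphao held in activated GDP-AlF4 state binding bead-coupled RGS7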
RGS16-Gao HTS = RGS16-Galphao interaction regulator (human). O15492+P09471. bead-based flow cytometry RGS16-Galphao binding, fluorescence; actives lie on both sides. binding response (% of control), % at 10 µM. hit rate 0.38% among 220,000. AID 1441; call rule not given here;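 further: Galphao activated by GDP with aluminum fluoride before binding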
Target sequence (O15492 whole entry, looked up): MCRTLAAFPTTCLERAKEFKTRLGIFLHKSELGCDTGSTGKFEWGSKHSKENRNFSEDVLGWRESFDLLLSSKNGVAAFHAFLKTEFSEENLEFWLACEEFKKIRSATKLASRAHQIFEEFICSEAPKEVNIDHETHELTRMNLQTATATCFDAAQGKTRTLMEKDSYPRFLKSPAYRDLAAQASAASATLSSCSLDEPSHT
Target sequence (P09471 whole entry, looked up): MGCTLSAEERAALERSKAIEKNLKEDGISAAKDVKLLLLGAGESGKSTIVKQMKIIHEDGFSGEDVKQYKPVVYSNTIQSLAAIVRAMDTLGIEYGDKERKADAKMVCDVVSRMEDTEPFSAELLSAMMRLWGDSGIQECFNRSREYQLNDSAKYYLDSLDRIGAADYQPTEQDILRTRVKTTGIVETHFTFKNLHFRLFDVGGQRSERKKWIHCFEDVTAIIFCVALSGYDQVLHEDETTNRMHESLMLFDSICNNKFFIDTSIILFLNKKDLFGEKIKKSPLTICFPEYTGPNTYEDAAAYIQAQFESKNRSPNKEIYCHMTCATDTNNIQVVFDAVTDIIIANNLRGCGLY
GSH fluor = GSH bead compound fluorescence profile; hit rate 0.25% among 190,000; GSH beads flow cytometry, compound fluorescence 488/530 nm; active compounds read high; fluorescence (KMESF) at 10 µM; AID 1776; in the data active means fluorescence above about 89;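 further: glutathione beads carrying GST-tagged Bcl family fusion proteins plus one bare bead set; values are compound well signal with DMSO vehicle wells as background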
RGS8-Gao = regulators of human RGS8-Galphao interaction. AID 1423. P09471. hit rate 0.34% among 220,000. response (percent of control binding), % at 10 µM. multiplexed bead flow cytometry, RGS8-Galphao binding; actives lie on both sides; in the data active means response below about 60% or above about 140%; inactive means in between;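 further: Galphao activated as the GDP aluminium fluoride complex binding bead-coupled RGS8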
Avidin bead fluor = avidin bead compound fluorescence profile; Avidin beads, compound fluorescence 488/530 nm, flow cytometry; active compounds read high; fluorescence (KMESF) at 10 µM; hit rate 0.38% among 220,000; AID 1775; in the data active means fluorescence above about 47
* = called active by the depositor; [ ] = dose if it differs, or a comment. This is a sample that favours compounds with a hit; in the whole collection about 1.2% have one here.

For C=CCOC(=O)c1cc(-c2ccc(/C=C3\C(=O)NC(=O)C(C#N)=C3C)o2)ccc1Cl the results were RGS4-Gao reg 78.9, RGS7-Gao 83.0, RGS16-Gao HTS 80.9, GSH fluor 260*, RGS8-Gao 93.0 and Avidin bead fluor 5.
O=C(c1cnn2c(C(F)(F)F)cc(-c3cccs3)nc12)N1CCN(C(c2ccccc2)c2ccccc2)CC1 was read as RGS4-Gao reg 96.6, RGS7-Gao 96.5, RGS16-Gao HTS 107.6, GSH fluor 126*, RGS8-Gao 103.4 and Avidin bead fluor 5.
`O=C(COC(=O)c1ccc(S(=O)(=O)NCc2ccco2)cc1)c1ccccc1` gave RGS4-Gao reg 99.6, RGS7-Gao 102.1, RGS16-Gao HTS 106.4, GSH fluor 11, RGS8-Gao 102.3 and Avidin bead fluor 6.
Screening CC(C)c1nc2scc(-c3ccc(Cl)cc3)c2c(=O)n1N returned RGS4-Gao reg 96.5, RGS7-Gao inconclusive, RGS16-Gao HTS 95.1, RGS8-Gao 97.0 and Avidin bead fluor 8.
Screening CCOC(=O)c1sc(NC(=O)CSc2nc(C)cc(C)n2)c(C#N)c1C returned RGS4-Gao reg 106.4, RGS7-Gao 108.0, RGS16-Gao HTS 104.6, GSH fluor 13, RGS8-Gao 101.7 and Avidin bead fluor 49*.
`CN(Cc1cccc(Cl)c1Cl)c1ccc(S(=O)(=O)N2CCCCC2)cc1[N+](=O)[O-]` gave RGS4-Gao reg 90.0, RGS7-Gao 94.7, RGS16-Gao HTS 100.5, GSH fluor 9, RGS8-Gao 94.8 and Avidin bead fluor 5.
Screening CCN(CC)CC(C)CNC(=O)CC(C(=O)N1CCc2ccccc21)n1ccnc1 (stereo unspecified) returned RGS4-Gao reg 106.8, RGS7-Gao 102.8, RGS16-Gao HTS 117.0, GSH fluor 26, RGS8-Gao 102.3 and Avidin bead fluor 38.
Screening CCCS(=O)(=O)NCCc1cc2ccc(C)cc2[nH]c1=O returned RGS4-Gao reg 95.7, RGS7-Gao 102.1, RGS16-Gao HTS 97.7, GSH fluor 88*, RGS8-Gao 98.8 and Avidin bead fluor 5.
For COC(=O)Nc1ccc2c(c1)OCO2 the results were RGS4-Gao reg 84.2, RGS7-Gao 87.4, RGS16-Gao HTS 91.5, GSH fluor 100*, RGS8-Gao 95.3 and Avidin bead fluor 4.
Screening CCc1ccc(C(=O)CN2C(=O)NC(C)(CCc3ccccc3)C2=O)cc1 (stereo unspecified) returned RGS4-Gao reg 100.6, RGS7-Gao 97.2, RGS16-Gao HTS 98.7, GSH fluor 20, RGS8-Gao 101.9 and Avidin bead fluor 7.
O=c1oc2ccccc2c(O)c1/C=N/c1ccccn1 was read as RGS4-Gao reg 104.1, RGS7-Gao 103.5, RGS16-Gao HTS 89.0, GSH fluor 263*, RGS8-Gao 102.8 and Avidin bead fluor 6.
Screening O=C(NC1CCCC1)C1C2C=CC(C2)C1C(=O)N1CCOCC1 (stereo unspecified) returned RGS4-Gao reg 103.5, RGS7-Gao 97.5, RGS16-Gao HTS 98.0, GSH fluor 272*, RGS8-Gao 99.7 and Avidin bead fluor 6.
For COC(=O)COc1cc(C)cc2oc(=O)c(CC(=O)OC)c(C)c12 the results were RGS4-Gao reg 91.3, RGS7-Gao 98.9, RGS16-Gao HTS 93.7, GSH fluor 24, RGS8-Gao 96.3 and Avidin bead fluor 60*.
`COc1ccc(Cn2c(C)nnc2-c2cnn(C)c2N)cc1OC` gave RGS4-Gao reg 98.9, RGS7-Gao 100.8, RGS16-Gao HTS 96.7, GSH fluor 13, RGS8-Gao 99.6 and Avidin bead fluor 9.
For CC(C)CCNC(=O)CN(C(=O)Cn1nnc(-c2ccccc2F)n1)c1cccc2c1CCCC2 the results were RGS4-Gao reg 19.6*, RGS7-Gao 11.7*, RGS16-Gao HTS 0.7*, GSH fluor 23, RGS8-Gao 11.8* and Avidin bead fluor -1.
O=C(O)c1cc(N2C(=O)C3C4C=CC(C4)C3C2=O)ccc1N1CCOCC1 (stereo unspecified) was read as RGS4-Gao reg 102.9, RGS7-Gao 106.1, RGS16-Gao HTS 106.7, GSH fluor 15, RGS8-Gao 103.2 and Avidin bead fluor 13.
Screening CC(C)(C)NC(=O)CN(Cc1ccc(F)cc1)C(=O)Cn1nnc(-c2ccc(F)cc2)n1 returned RGS4-Gao reg 97.7, RGS7-Gao 98.2, RGS16-Gao HTS 105.3, GSH fluor 9, RGS8-Gao 102.8 and Avidin bead fluor 10.
